Results filed as inconclusive are left out. Calls of active or inactive are those of the source. Unless noted, calls follow the shape of the full dose curve.
Columns and labels:
[1] = Nuclear factor erythroid 2-related factor 2/antioxidant responsive element (Nrf2/ARE) small molecule agonists: qHTS cell viability counter screen in human keratinocytes (AID 1919968; active = well fitted curve in the direction sought with a large enough effect in the repeat runs; an effect the other way counts as inactive or inconclusive; also: nearly all actives have a fitted effect of over 55% in size; also: potency is read from the fitted curve at half-maximal effect)
Method in brief: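 CellTiter-Fluor fluorescence, read 1 h after reagent, gave viability in the same wells as the ARE-luciferase assay. KeratinoSens cells (1,500/well) had 23 h compound exposure at 37 C/5% CO2 following 5 h plating.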

[2] = Nuclear factor erythroid 2-related factor 2/antioxidant responsive element (Nrf2/ARE) small molecule agonists: luciferase reporter gene qHTS assay in human keratinocytes (AID 1919969); also: nearly all actives have a fitted effect of over 35% in size
[3] = molecular target: Gonadotropin-releasing hormone receptor (Homo sapiens) (UniProt P30968); assay: Human gonadotropin-releasing hormone receptor (GnRHR) small molecule agonists, calcium flux assay in GnRHR-HEK293 cells (AID 1920063); also: nearly all actives have a fitted effect of over 35% in size; also: potency is read from the fitted curve at half-maximal effect
Method in brief: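 Agonist mode: compounds at 15 concentrations, in triplicate, went onto calcium dye-loaded GnRHR-HEK293 cells. Intracellular calcium was then followed as 480/540 nm fluorescence at 1 s intervals over 3 min.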

[4] = molecular target: KiSS-1 receptor (Homo sapiens) (UniProt Q969F8); assay: Human kisspeptin (KISS1R) small molecule agonists, calcium flux assay in KISS1R-HEK293 cells (AID 1920064; active = well fitted curve in the direction sought with a large enough effect in the repeat runs; an effect the other way counts as inactive or inconclusive)
Method in brief: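 Agonist mode: intracellular calcium rise tracked at 1 s intervals over 3 min (480/540 nm) immediately after compound addition to dye-loaded KISS1R-HEK293 stable cells. Each compound tested at 15 concentrations in triplicate.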

[5] = G protein-coupled receptor (GPCR) small molecule agonists, calcium flux assay: HEK293 wild type cell line counter screen (AID 1920065)
Method in brief: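 Calcium flux counter screen: compound added in agonist mode at 15 concentrations in triplicate to dye-loaded parental HEK293 cells. Fluorescence (480/540) read kinetically for 3 min; ATP served as positive control.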

[6] = p53 small molecule agonists, cell-based qHTS assay with human liver microsomes (AID 1963577);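 also: p53 response element beta-lactamase reporter cells with liver microsomes plus NADPH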
Method in brief: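 Metabolically competent format: test substances, human liver microsomes and NADPH (both 0.5 mg/mL final) incubated with p53RE-bla cells 16 h at 37 C. Beta-lactamase reporter signal then quantified by fluorescence.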

[7] = p53 small molecule agonists, cell-based qHTS assay with rat liver microsomes (AID 1963578)
Method in brief: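 Each plate received p53RE-bla cells, then compound, then rat liver microsomes and NADPH (both 0.5 mg/mL final). Plates were held 16 h at 37 C, and beta-lactamase activity was detected with LiveBLAzer over 2 h.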

[8] = p53 small molecule agonists, cell-based qHTS assay with human liver microsomes: qHTS cell viability counter screen (AID 1963579); also: nearly all actives have a fitted effect of over 45% in size; also: potency is read from the fitted curve at half-maximal effect
Method in brief: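 Tox21 library compounds, delivered from DMSO stocks, were tested on p53RE-bla cells together with 0.5 mg/mL human liver microsomes and 0.5 mg/mL NADPH (final) over 16 h at 37 C; CellTiter-Glo luminescence served as the cytotoxicity measure.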

[9] = p53 small molecule agonists, cell-based qHTS assay with rat liver microsomes: qHTS cell viability counter screen (AID 1963580); also: nearly all actives have a fitted effect of over 45% in size; also: potency is read from the fitted curve at half-maximal effect
Method in brief: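 Counter screen for cytotoxicity under metabolic activation: rat liver microsomes and NADPH, 0.5 mg/mL final each, added with compounds to p53RE-bla HCT-116 cells; 16 h at 37 C, then ATP luminescence read.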

[10] = p53 small molecule agonists, cell-based qHTS assay: qHTS cell viability counter screen (AID 1963581); also: nearly all actives have a fitted effect of over 45% in size; also: potency is read from the fitted curve at half-maximal effect
Method in brief: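 Counter screen read by CellTiter-Glo luminescence (ATP content, 30 min at room temperature), run in the same wells as the beta-lactamase reporter read. HCT-116 p53RE-bla cells saw compounds for 16 h at 37 C.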

[11] = molecular target: 5-hydroxytryptamine receptor 2A (Homo sapiens) (UniProt P28223); assay: 5-hydroxytryptamine receptor 2A (HTR2A) small molecule antagonists, cell-based qHTS assay (AID 1963586); also: nearly all actives have a fitted effect of over 45% in size; also: potency is read from the fitted curve at half-maximal effect
Method in brief: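 CHO cells stably expressing human HTR2A were plated for 18 h at 37 C, then loaded with calcium dye for 1 h. Compounds were preincubated 5 min at room temperature before DOI (4 nM solution) was added. Kinetic fluorescence was read for 3 min.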

[12] = molecular target: 5-hydroxytryptamine receptor 2A (Homo sapiens) (UniProt P28223); assay: 5-hydroxytryptamine receptor 2A (HTR2A) small molecule agonists, cell-based qHTS assay (AID 1963587); also: nearly all actives have a fitted effect of over 30% in size
Method in brief: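 HTR2A-CHO cells, plated 18 h at 37 C/5% CO2, dye-loaded 1 h at 37 C; compounds in DMSO added by pin tool (agonist mode). Intracellular calcium flux read as kinetic fluorescence on FDSS over 2 min at 1 s intervals.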

[13] = molecular target: Muscarinic acetylcholine receptor M1 (Homo sapiens) (UniProt P11229); assay: Cholinergic receptor muscarinic 1 (CHRM1) small molecule antagonists, cell-based qHTS assay (AID 1963588); also: nearly all actives have a fitted effect of over 40% in size; also: potency is read from the fitted curve at half-maximal effect
Method in brief: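 Compounds were tested at 15 concentrations in three independent runs. Dye-loaded CHRM1-CHO cells were exposed 5 min at room temperature before stimulation by acetylcholine added at 50nM. Intracellular calcium was read kinetically on FDSS for 3 min.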

[14] = molecular target: Muscarinic acetylcholine receptor M1 (Homo sapiens) (UniProt P11229); assay: Cholinergic receptor muscarinic 1 (CHRM1) small molecule agonists, cell-based qHTS assay (AID 1963589); also: nearly all actives have a fitted effect of over 35% in size
Method in brief: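 Agonist-mode calcium-flux screen: compounds at 15 concentrations, three independent runs, were pin-transferred onto dye-loaded human CHRM1-CHO cells. Fluorescence was then recorded kinetically every second over minutes.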

[15] = molecular target: D(2) dopamine receptor (Homo sapiens) (UniProt P14416); assay: Dopamine D2 receptor (DRD2) small molecule agonists, cell-based qHTS assay (AID 1963594); also: nearly all actives have a fitted effect of over 35% in size
Method in brief: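 HEK293 cells stably expressing DRD2 were cultured 24 h at 37 C, then given Ro20-1724 (0.1 mM final) and compounds for 10 min at room temperature. NKH477 (200nM) was then added for 30 min. cAMP was read by HTRF.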

[16] = molecular target: D(2) dopamine receptor (Homo sapiens) (UniProt P14416); assay: Dopamine D2 receptor (DRD2) small molecule antagonists, cell-based qHTS assay (AID 1963595; active = well fitted inhibition curve with a large enough effect in the signal ratio in the repeat runs, with a control signal flat; the % refers to the signal ratio; also: potency is read from the fitted curve at half-maximal effect)
Method in brief: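 Antagonism was scored as restored cAMP in HEK293-DRD2 cells. These cells were stimulated with 200 nM NKH477 and 12 nM quinpirole for 30 min at room temperature, in the presence of 0.1 mM Ro20-1724.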

[17] = cAMP Responsive Elements (CRE) small molecule antagonists, cell-based qHTS assay (AID 1963591; active = well fitted inhibition curve with a large enough effect in the signal ratio in the repeat runs, not every such curve was filed as active; the % refers to the signal ratio)
Method in brief: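 Antagonist mode: compounds are added alongside the adenylyl cyclase activator NKH477 (0.25 uM final) to CRE-bla HEK293T cells for 3 h. LiveBLAzer FRET substrate, 2 h at room temperature, reports bla expression.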

[18] = molecular target: Beta-2 adrenergic receptor (Homo sapiens) (UniProt P07550); assay: Adrenergic beta2 receptor (ADRB2) small molecule antagonists, cell-based qHTS assay (AID 1963592); also: series mostly up to about 92 µM; nearly all actives have a fitted effect of over 50% in size
Method in brief: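 Assay format: CHO-ADRB2 cells, 18-20hr seeding at 37C/5% CO2, then compound plus 1nM isoproterenol agonist mix for 0.5hr RT. Homogeneous time-resolved fluorescence cAMP detection after 1hr, expressed as 665/615 nm ratio.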

[19] = cAMP Responsive Elements (CRE) small molecule agonists, cell-based qHTS assay (AID 1963590)
Method in brief: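 Agonist mode: compound added to CRE-bla HEK 293T cells (2,000/well, 18 h after plating) for 3 h at 37 C/5% CO2. Reporter activity detected via FRET beta-lactamase substrate, 2 h room-temperature loading.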

Measured: Potency

Sequence of Gonadotropin-releasing hormone receptor (Homo sapiens) (P30968 whole entry, looked up): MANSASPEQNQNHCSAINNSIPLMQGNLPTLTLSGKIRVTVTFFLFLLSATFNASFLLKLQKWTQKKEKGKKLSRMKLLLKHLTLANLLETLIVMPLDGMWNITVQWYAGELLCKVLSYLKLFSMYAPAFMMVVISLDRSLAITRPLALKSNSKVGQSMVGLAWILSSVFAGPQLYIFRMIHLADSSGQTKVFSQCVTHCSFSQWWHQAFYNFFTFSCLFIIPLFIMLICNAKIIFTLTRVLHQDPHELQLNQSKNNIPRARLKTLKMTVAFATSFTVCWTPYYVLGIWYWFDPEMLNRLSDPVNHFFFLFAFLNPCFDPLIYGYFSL
Sequence of D(2) dopamine receptor (Homo sapiens) (P14416 whole entry, looked up): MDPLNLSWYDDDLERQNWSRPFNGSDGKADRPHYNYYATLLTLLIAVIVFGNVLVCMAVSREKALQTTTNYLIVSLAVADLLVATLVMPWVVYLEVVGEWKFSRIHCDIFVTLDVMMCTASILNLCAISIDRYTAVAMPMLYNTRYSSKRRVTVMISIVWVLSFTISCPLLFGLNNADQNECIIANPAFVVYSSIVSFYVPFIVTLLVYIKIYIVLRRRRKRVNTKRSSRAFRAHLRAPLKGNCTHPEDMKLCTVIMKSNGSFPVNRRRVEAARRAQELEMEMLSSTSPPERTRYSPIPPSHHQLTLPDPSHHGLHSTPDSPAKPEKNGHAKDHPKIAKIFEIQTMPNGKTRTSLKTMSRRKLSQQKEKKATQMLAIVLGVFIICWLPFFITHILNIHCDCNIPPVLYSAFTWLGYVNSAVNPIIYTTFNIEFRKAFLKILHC
Sequence of KiSS-1 receptor (Homo sapiens) (Q969F8 whole entry, looked up): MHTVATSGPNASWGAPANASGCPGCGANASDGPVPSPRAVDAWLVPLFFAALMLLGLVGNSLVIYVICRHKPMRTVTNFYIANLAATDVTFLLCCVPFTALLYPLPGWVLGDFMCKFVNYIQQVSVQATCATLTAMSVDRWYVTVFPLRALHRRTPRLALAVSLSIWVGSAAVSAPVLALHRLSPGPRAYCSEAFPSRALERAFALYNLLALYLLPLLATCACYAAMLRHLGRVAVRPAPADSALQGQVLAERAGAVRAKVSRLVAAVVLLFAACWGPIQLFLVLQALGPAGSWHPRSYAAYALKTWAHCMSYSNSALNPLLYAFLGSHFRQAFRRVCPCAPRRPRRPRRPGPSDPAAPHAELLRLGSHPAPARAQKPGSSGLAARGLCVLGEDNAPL
Sequence of Beta-2 adrenergic receptor (Homo sapiens) (P07550 whole entry, looked up): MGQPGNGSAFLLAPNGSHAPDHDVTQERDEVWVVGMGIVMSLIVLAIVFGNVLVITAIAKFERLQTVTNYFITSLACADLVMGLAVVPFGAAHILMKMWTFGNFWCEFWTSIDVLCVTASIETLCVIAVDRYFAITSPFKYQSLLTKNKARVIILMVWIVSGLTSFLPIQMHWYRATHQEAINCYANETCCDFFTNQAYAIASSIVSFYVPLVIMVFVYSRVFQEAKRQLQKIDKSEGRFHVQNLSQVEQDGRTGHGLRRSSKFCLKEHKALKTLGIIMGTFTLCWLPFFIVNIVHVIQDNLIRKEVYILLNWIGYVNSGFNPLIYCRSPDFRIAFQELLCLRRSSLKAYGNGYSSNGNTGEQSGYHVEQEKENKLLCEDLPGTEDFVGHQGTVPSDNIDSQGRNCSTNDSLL
Sequence of 5-hydroxytryptamine receptor 2A (Homo sapiens) (P28223 whole entry, looked up): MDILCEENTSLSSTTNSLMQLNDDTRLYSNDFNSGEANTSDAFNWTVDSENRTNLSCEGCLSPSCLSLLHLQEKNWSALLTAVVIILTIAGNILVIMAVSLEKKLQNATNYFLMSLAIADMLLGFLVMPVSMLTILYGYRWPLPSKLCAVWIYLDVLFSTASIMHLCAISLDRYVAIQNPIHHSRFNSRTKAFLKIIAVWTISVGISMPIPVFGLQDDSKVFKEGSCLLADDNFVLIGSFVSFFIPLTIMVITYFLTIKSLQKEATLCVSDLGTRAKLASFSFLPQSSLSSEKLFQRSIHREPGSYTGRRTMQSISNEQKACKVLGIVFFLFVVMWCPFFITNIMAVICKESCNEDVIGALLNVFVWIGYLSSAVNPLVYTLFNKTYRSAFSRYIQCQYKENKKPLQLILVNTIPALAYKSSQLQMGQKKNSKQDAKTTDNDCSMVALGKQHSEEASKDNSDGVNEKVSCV
Sequence of Muscarinic acetylcholine receptor M1 (Homo sapiens) (P11229 whole entry, looked up): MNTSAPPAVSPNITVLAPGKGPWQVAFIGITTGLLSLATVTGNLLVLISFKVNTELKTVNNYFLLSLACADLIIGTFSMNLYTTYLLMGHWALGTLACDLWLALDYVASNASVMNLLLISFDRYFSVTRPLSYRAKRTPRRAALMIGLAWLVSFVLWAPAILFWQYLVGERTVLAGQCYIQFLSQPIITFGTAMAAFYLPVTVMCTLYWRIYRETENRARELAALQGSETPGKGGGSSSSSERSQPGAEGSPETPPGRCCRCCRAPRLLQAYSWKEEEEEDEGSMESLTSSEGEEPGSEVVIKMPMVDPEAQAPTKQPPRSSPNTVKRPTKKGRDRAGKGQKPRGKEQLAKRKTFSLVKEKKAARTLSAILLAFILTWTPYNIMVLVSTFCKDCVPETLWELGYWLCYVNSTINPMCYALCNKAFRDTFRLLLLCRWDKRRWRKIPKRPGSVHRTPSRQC

CC[C@H](NC(C)C)[C@H](O)c1ccc(O)c2[nH]c(=O)ccc12
inactive: [1] | [2] | [4] | [5] | [6] | [7] | [8] | [9] | [10] | [11] | [12] | [13] | [14] | [15]
active: [3] 0.012 µM | [16] 0.0944 µM

CCCCCCCC/C=C/C(=O)O
inactive: [1] | [2] | [3] | [4] | [5] | [6] | [7] | [8] | [9] | [10] | [11] | [12] | [13] | [14] | [17] | [18] | [15] | [16]

CN1C(=O)N(c2ccccc2Br)Cc2cnc(Nc3ccc4c(c3)OCC(CO)O4)nc21 (centres undefined)
inactive: [2] | [3] | [4] | [5] | [6] | [7] | [8] | [9] | [10] | [11] | [12] | [13] | [14] | [15]
active: [1] 54.5 µM

O=C(OC1C[C@H]2CC[C@@H](C1)[N+]21CCCC1)C(O)(c1ccccc1)c1ccccc1 (some centres undefined)
inactive: [1] | [2] | [3] | [4] | [5] | [6] | [7] | [8] | [9] | [10] | [12] | [14] | [19] | [17] | [15] | [16]
active: [13] 0.0015 µM

C/C=C/C(=O)Oc1c(CCCCCC(C)C)cc([N+](=O)[O-])cc1[N+](=O)[O-]
inactive: [2] | [4] | [5] | [6] | [7] | [14] | [18] | [15] | [16]
active: [1] 17.2 µM | [3] 38.9 µM | [8] 14.5 µM | [9] 40.8 µM | [10] 11.5 µM | [11] 21.1 µM

Cc1cccc(C)c1C
inactive: [1] | [2] | [3] | [4] | [5] | [6] | [7] | [8] | [9] | [10] | [11] | [13] | [17] | [18] | [15] | [16]

CC(=O)OC(C)(C)Cc1ccccc1
inactive: [1] | [2] | [3] | [4] | [5] | [6] | [7] | [8] | [9] | [10] | [12] | [13] | [14] | [19] | [17] | [18] | [15]

Source: PubChem BioAssay (Tox21)
